# Results as given in PubChem BioAssay.
# Unmarked numbers belong to inactive results. No rule for the calls is given here.
# Molecular target: Pantothenate synthetase (Mycobacterium tuberculosis (strain ATCC 25618 / H37Rv)) (UniProt P9WIL5)
# Test: Recombinant Mtb pantothenate synthetase (PanC) inhibitors, coupled enzyme, confirmatory (AID 375);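 also: 0% = full reaction with vehicle and 100% = no enzyme background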
# Details: coupled enzyme assay; at 10 µM, hits give high values
# Sequence of Pantothenate synthetase (Mycobacterium tuberculosis (strain ATCC 25618 / H37Rv)) (P9WIL5 whole entry, looked up): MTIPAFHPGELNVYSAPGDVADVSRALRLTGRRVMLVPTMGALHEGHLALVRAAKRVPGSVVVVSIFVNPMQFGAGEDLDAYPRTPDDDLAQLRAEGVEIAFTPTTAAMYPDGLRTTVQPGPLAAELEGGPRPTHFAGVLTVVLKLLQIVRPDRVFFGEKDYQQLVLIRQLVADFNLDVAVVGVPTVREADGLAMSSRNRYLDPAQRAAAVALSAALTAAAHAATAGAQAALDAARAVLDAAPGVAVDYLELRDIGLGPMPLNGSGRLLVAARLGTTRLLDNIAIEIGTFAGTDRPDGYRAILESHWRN
row,Structure (SMILES),inhibition
1,CC(=O)O[C@H]1CSC[C@H]1NC(=O)c1ccccc1,0%
2,COc1ccc(S(=O)(=O)N(CCN2CCOCC2)Cc2cc(OC)ccc2OC)cc1,4%
3,COc1ccc(S(=O)(=O)N(CC(=O)N2CCN(c3ccccc3OC)CC2)c2ccccc2)cc1,0%
4,O=C(O)CSC1CC(=O)N(c2ccc(Cl)c(Cl)c2)C1=O (stereo not given),0%
5,Cc1csc(NC(=O)C2CCCO2)n1 (stereo not given),0%
6,Cc1ccc(NC2c3ncccc3C(=O)N2C2CCCCC2)cc1C (stereo not given),0%
7,COc1cc2nc(N3CCN(C(=O)C4CCCO4)CC3)nc(N)c2cc1OC (stereo not given),0%
8,c1ccc(-n2ncc3c(NC4CCCCCC4)ncnc32)cc1,0%
9,N#CC1=C(N)N(c2ccccc2)C(c2ccco2)C1(C#N)C#N (stereo not given),2%
10,CSc1nnc(-c2cnccn2)n1C,0%
11,O=C1CCc2cc(S(=O)(=O)N3CCC(C(=O)Nc4nccs4)CC3)ccc2N1,4%
12,CCN(CC)CCCN1C(=O)C(O)=C(C(C)=O)C1c1cccc(OC)c1 (stereo not given),0%
13,C[C@H](NC(=O)Nc1ccccc1F)C(=O)O,2%
14,CCCCn1c(SCC(=O)N2CC(=O)Nc3ccccc32)nnc1-c1ccoc1C,3%
15,O=C1OCCC1Sc1ncnc2sccc12 (stereo not given),0%
16,Cc1ccc(C2C(C(=O)c3sc(C)nc3C)=C(O)C(=O)N2CCN(C)C)o1 (stereo not given),0%
17,CC1Cc2ccccc2N1C(=O)CSc1nc2ccccc2n1CC(=O)N1CCOCC1 (stereo not given),0%
18,CC1CN(C(=O)c2cc3cc(Cl)cc(Cl)c3oc2=O)CC(C)O1 (stereo not given),0%
19,CC(C)CCNC(=O)CCNS(=O)(=O)c1ccc(Cl)cc1,0%
20,[O-][n+]1c2c(nn1-c1ccccc1Cl)-c1nonc1CC2,4%

row,Structure (SMILES),inhibition
1,Nc1nc(-n2cnnc2)nn1-c1ccccc1,0%
2,CCOC(=O)CSC1=C(C#N)C(=O)NC(c2ccc(OC)c(OC)c2)S1 (stereo not given),16%
3,COCc1[nH]nc2c1C(c1cc(OC)c(O)c(OC)c1)C(C#N)=C(N)O2 (stereo not given),0%
4,O=C(c1ccc2snnc2c1)N1CCOCC1,3%
5,O=C(CCN1CCN(c2ccc(F)cc2)CC1)Nc1ccccc1F,1%
6,Nc1cc(=O)[nH]c(SCC(=O)Nc2ccc(Br)cc2)n1,2%
7,Cn1ccnc1C(O)c1ccco1 (stereo not given),3%
8,CCN(CC)CCNC(=O)c1ccc(NC(C)=O)cc1,0%
9,Cc1nn(S(=O)(=O)N2CCCCC2)c(C)c1Br,0%
10,Cc1nnc(SCC(=O)N2CCC(C(=O)Nc3nccs3)CC2)n1Cc1ccccc1,0%
11,O=C(O)c1cc(=O)c2c(OCC(O)COc3cccc4oc(C(=O)O)cc(=O)c34)cccc2o1,1%
12,CCCCC(c1nnnn1C1CCCC1)N1CCN(C2CCCCC2)CC1 (stereo not given),1%
13,CC(=O)NC1(c2nnnn2CCOC(=O)Nc2ccc(Cl)cc2)CCCCC1,1%
14,CSc1ccccc1NS(=O)(=O)c1ccccc1,3%
15,Cn1c(C(=O)NCCCN2CCCCCC2)cc2c(=O)n(C)c3ccccc3c21,0%
16,CCOc1cc(C(=O)N2CCN=C2SC)cc(OCC)c1OCC,7%
17,COc1ccc(-n2c(SCC(=O)N3CCCCC3C)nnc2-c2cccnc2)cc1 (stereo not given),0%
18,CC(=Nc1ccc(C)c(C)c1)C1=C(O)CCC1=O,3%
19,Oc1ccc2[nH]cnc2c1CN1CCCCC1,0%
20,CCOC(=O)c1sc(N)c(C(=O)OCC)c1COC(=O)C1CC(=O)N(Cc2ccco2)C1 (stereo not given),6%
